Source: PubChem
Most compounds without a hit are left out; they make up all but 3.2% or so of the library.
MEKK2wt PB1 HTS – raises or lowers MEK5 binding to wildtype human MEKK2 PB1 domain | bead flow cytometry, Alexa488-MEK5 binding to MEKK2 WT; actives lie on both sides | binding response (% of control), % at 10 µM | 1.1% of 290,000 active; in the data active = binding response below about 67% or above about 130%
NRP1-CendR mod – alters CendR peptide binding to human NRP-1; FAM-RPARPAR peptide binding to NRP-1, fluorescence polarization; 0.85% of 360,000 active; O14786; inhibition, % at 25 µM;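 active = inhibition or corrected inhibition above about 18%, plus a signal ratio from 0.5 to 1.5, limit read from the data, passing the limit was not always enough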
MEKK3 PB1 HTS – raises or lowers MEK5 binding to the human MEKK3 PB1 domain | Q99759 | bead-based flow cytometry, Alexa488-MEK5 binding to MEKK3; actives lie on both sides; 0 = blocked by unlabeled MEK5, 100 = vehicle | binding response (% of control), % at 10 µM | 1.4% of 290,000 active | AID 1529;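 active = binding response more than 3 SD above or below the average of its plate-row segment, actives on both sides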;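 also: Alexa488 bead fluorescence after subtracting the streptavidin-only scavenger bead signal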
SKN-1 block – C. elegans SKN-1 inhibition; C. elegans VP596 Pgst-4::GFP/RFP ratio, acrylamide-induced, 24 h; inhibition, % at 21.8 µM; 0.49% of 360,000 active; AID 624304;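 active = interference check ratio from 0.5 to 1.5 plus GFP to RFP signal ratio inhibition reaching or exceeding a fixed threshold, cut at about 30% in these data, passing the limit was not always enough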
MEKK2 mut-MEK5 – signal of MEK5 binding to mutant human MEKK2 PB1 domain; bead flow cytometry, Alexa488-MEK5 binding to MEKK2 mutant; percent response, % at 10 µM; 0.35% of 290,000 active; AID 1530; in the data active = percent response above about 24%, passing the limit was not always enough
MEKK2wt confirm – raises or lowers MEK5 binding to wildtype human MEKK2, retest. binding response (% of control), % at 10 µM. bead flow cytometry, Alexa488-MEK5 binding to MEKK2 WT; actives lie on both sides. shares compounds with MEKK3 PB1 HTS. 2.4% of 5,900 active; in the data active = binding response below about 16% or above about 210%; inactive = in between
MEKK2mut confirm – signal of MEK5 binding to mutant human MEKK2, retest | shares compounds with MEKK3 PB1 HTS | bead flow cytometry, Alexa488-MEK5 binding to MEKK2 mutant | percent response, % at 10 µM | 2% of 5,900 active; in the data active = percent response mostly above about 71%, no sharp cut-off; inactive = mostly below about 38%;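 also: higher means compound restores mutant binding toward wildtype level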
MEKK3 confirm – MEKK3-MEK5 PB1 inhibition, single concentration confirmation. shares compounds with MEKK3 PB1 HTS. bead flow cytometry, Alexa488-MEK5 binding to MEKK3; active compounds read low. binding response (% of control), % at 10 µM. 1.8% of 5,900 active;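 active = binding response below 72% of control, or above a set upper limit, though filed actives all read lower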;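 also: lower values mean stronger disruption of MEK5 binding to MEKK3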
Of the large screens only hits and unclear results are named; the others gave an inactive call (follow-up assays come after a bar, where shown); [ ] = remark or other dose.

Cc1cccc(-c2cc3nc4c(c(NCc5ccco5)n3n2)CCCC4)c1	MEKK2wt PB1 HTS 136 | MEKK2wt confirm inactive | MEKK2mut confirm inactive | MEKK3 confirm inactive
CCCCn1c(SCC(=O)c2c(N)n(C3CC3)c(=O)[nH]c2=O)nc2cc(S(N)(=O)=O)ccc21	none (no result: MEKK2wt PB1 HTS, MEKK3 PB1 HTS, MEKK2 mut-MEK5)
Fc1cccc(Cl)c1Cn1nnc2c(NCc3ccncc3)ncnc21	MEKK2 mut-MEK5 63 | MEKK2wt confirm inactive | MEKK2mut confirm inactive | MEKK3 confirm inactive
COc1ccccc1N1CCN(C(=O)[C@@H]2CCCN2C2=NS(=O)(=O)c3ccccc32)CC1	none (no result: MEKK2wt PB1 HTS, MEKK3 PB1 HTS, MEKK2 mut-MEK5)
Cn1c(=O)c([N+](=O)[O-])c(NCCc2ccccc2)c2ccccc21	MEKK3 PB1 HTS 129 | MEKK2wt confirm inactive | MEKK2mut confirm inactive | MEKK3 confirm inactive
CC(C)C(C(=O)Nc1ccc(S(N)(=O)=O)cc1)N1C(=O)c2ccccc2C1=O (stereo not drawn)	MEKK3 PB1 HTS 56[inhibitor] | MEKK2wt confirm inactive | MEKK2mut confirm inactive | MEKK3 confirm inactive
Cc1cccc(OCC(=O)N/N=C/c2ccccc2C(=O)O)c1	MEKK3 PB1 HTS 132 | MEKK2wt confirm inactive | MEKK2mut confirm inactive | MEKK3 confirm inactive
O=C(CN1CCN(C(=O)c2c(F)cccc2F)CC1)Nc1ccccc1C(F)(F)F	none
O=C(/C=C/c1ccco1)Nc1cccc2cccnc12	MEKK3 PB1 HTS 62[inhibitor] | MEKK2wt confirm inactive | MEKK2mut confirm inactive | MEKK3 confirm inactive
CCC(C)NC(=O)c1cc2cc3ccc(OC)cc3nc2s1 (stereo not drawn)	MEKK3 PB1 HTS 126 | MEKK2wt confirm inactive | MEKK2mut confirm inactive | MEKK3 confirm inactive
O=C(CSc1ccc(Cl)cc1)N1CCN(c2ccc([N+](=O)[O-])cc2Cl)CC1	none
O=C(COc1ccccc1[N+](=O)[O-])N/N=C/c1ccc(OC(=O)c2ccco2)cc1	MEKK3 PB1 HTS 139 | MEKK2wt confirm inactive | MEKK2mut confirm inactive | MEKK3 confirm inactive
O=C(O)/C=C/C(=O)Nc1cccc2cccnc12	none
CC1(C(=O)NCc2ccc3c(c2)OCO3)CCN1C(=O)CC1CCCC1 (stereo not drawn)	none (no result: MEKK2wt PB1 HTS, MEKK3 PB1 HTS, MEKK2 mut-MEK5)
O=C(O)c1cccc(-n2cccc2/C=C2/NC(=O)N(c3ccc(Cl)cc3)C2=O)c1	MEKK2wt PB1 HTS 63[inhibitor], MEKK3 PB1 HTS 74[inhibitor] | MEKK2wt confirm inactive | MEKK2mut confirm inactive | MEKK3 confirm inactive
C#CCOCCOCCOCCNc1nc(N2CCN(C(=O)[C@H](Cc3cc4ccccc4[nH]3)n3cc([C@@H](N)C(C)CC)nn3)CC2)nc(N2CCN(C(=O)[C@H](Cc3cc4ccccc4[nH]3)n3cc([C@@H](N)Cc4ccc(O)cc4)nn3)CC2)n1 (stereo partly drawn)	MEKK2wt PB1 HTS 313, MEKK2 mut-MEK5 162 (no result: NRP1-CendR mod, SKN-1 block) | MEKK2wt confirm 266 | MEKK2mut confirm 104 | MEKK3 confirm inactive
CC1(C(=O)NS(=O)(=O)c2ccc(C#N)cc2)CCN1C(=O)CC1CCCCC1 (stereo not drawn)	none (no result: MEKK2wt PB1 HTS, MEKK3 PB1 HTS, MEKK2 mut-MEK5)
Cc1ccc(C)c(S(=O)(=O)NCc2ccncc2)c1	MEKK3 PB1 HTS 137 | MEKK2wt confirm inactive | MEKK2mut confirm inactive | MEKK3 confirm inactive
Cc1ccc(SCc2nc3ccccc3n2CC(=O)Nc2ccc(Cl)cc2)cc1	MEKK2wt PB1 HTS 136, MEKK2 mut-MEK5 26 | MEKK2wt confirm inactive | MEKK2mut confirm inactive | MEKK3 confirm inactive
C[C@@H]1CN([C@@H](C)CO)C(=O)c2cc(-c3cccnc3)cnc2O[C@H]1CN(C)C(=O)c1cccc(F)c1	none (no result: MEKK2wt PB1 HTS, MEKK3 PB1 HTS, MEKK2 mut-MEK5)
N=C1/C(=C\c2coc3ccccc3c2=O)C(=O)N=C2SC(c3ccncc3)=NN12	MEKK3 PB1 HTS 70[inhibitor] | MEKK2wt confirm inactive | MEKK2mut confirm inactive | MEKK3 confirm inactive
Cc1cc(=O)n2nc(N3CCCC(C(=O)N4CCc5ccccc54)C3)sc2n1 (stereo not drawn)	none
CCOc1ccc(C(=O)NCc2ccncc2)cc1	none
O=[N+]([O-])c1ccc(-[n+]2ccc3ccccc3c2)c([N+](=O)[O-])c1	none (no result: MEKK2wt PB1 HTS, MEKK3 PB1 HTS, MEKK2 mut-MEK5)
Cc1nc2c(-c3ccc(F)cc3)c(C)nn2c(C)c1CCC(=O)Nc1ccccc1F	MEKK3 PB1 HTS 45[inhibitor] | MEKK2wt confirm inactive | MEKK2mut confirm inactive | MEKK3 confirm inactive
